Hits are enriched below; roughly 11% of the tested compounds scored in any of these assays.
Insulin prom up = MIN6 insulin promoter up-regulation; MIN6 insulin promoter-GFP reporter, high-content imaging; stronger effect = higher value; z-score at 5 µM; AID 1625; 190,000 compounds, 0.3% hits;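 active = z-score above 3 at 5 µM with at least 500 cells counted in the well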
WT yeast gro inh = growth inhibition of WT yeast, mitochondrial fusion screen | mitochondrial fusion phenotypic screen, WT strain | 190,000 compounds, 2.1% hits | inhibition, % at 10 µM | AID 1362; in the data active = inhibition above about 58%; tested in S. cerevisiae
L major viab = inhibitors of Leishmania major promastigote growth | AID 1063 | inhibition, % at 10 µM | 200,000 compounds, 9% hits | Leishmania major promastigotes, resazurin fluorescence viability; in the data active = inhibition above about 50%;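 note: promastigotes grown with compound for 44 hours at 28 °C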
Insulin prom inh = TRM-6 insulin promoter activity inhibition; TRM-6 cells (human fetal islet line), insulin promoter-eGFP reporter, imaging; reporter expression induced with tamoxifen; inhibition, % at 2 µM; 130,000 compounds, 0.9% hits;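 active = inhibition above the mean plus 3 SD, with well images judged a real hit on visual review, cut at about 60% in these data, passing the limit was not always enough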
Autophagy mod = alters autophagy in cells | MEF GFP-LC3 puncta imaging; test concentration mostly 10 µM | calls only at 10 µM (by protocol) | 190,000 compounds, 0.98% hits | AID 463193;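 active = percentage of spot-positive cells more than 3 SD above its plate mean, without a fluorescence outlier flag or 80% toxicity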;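 note: spot-positive cell cutoff set from DMSO-treated cells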
* marks the source's active call; other numbers are inactive results; i = inactive; ? = inconclusive; / = no result given; + = active, no number.

SMILES	Insulin prom up	WT yeast gro inh	L major viab	Insulin prom inh	Autophagy mod
CC/C(O)=C1\C(=O)CC(c2ccccc2)CC1=NCCc1c(C)[nH]c2ccc(C)cc12 (centres undefined)	-0.45	18	73*	-32	i
O=C(NCC(c1cccnc1)N1CCN(c2ccccc2F)CC1)c1ccco1 (centres undefined)	0.4	-1	89*	/	i
O=C1OCCN1/N=C/c1ccc([N+](=O)[O-])o1	/	-12	93*	-38	i
O=S(=O)(c1ccccc1)N1CCN(CC2CC3C=CC2C3)CC1 (centres undefined)	-0.46	0	-3	32	i
CCN(CC)CC(=O)N1c2ccccc2Oc2c(c(=O)n(C)c(=O)n2C)C1c1cccc([N+](=O)[O-])c1 (centres undefined)	0.81	/	/	/	/
CCCCn1c(-c2nonc2N)nc2ccccc21	-0.33	-3	3	-29	i
O=C1CN(S(=O)(=O)c2ccccc2)c2ccccc2N1	0.76	5	-3	/	i
CC(=O)OCCCNc1cc(Sc2nc3ccccc3s2)c2nonc2c1[N+](=O)[O-]	0.59	97*	65*	-27	i
COCCCNC(=S)N1CCN(S(=O)(=O)c2ccc(OC)cc2)CC1	-0.19	2	-2	/	i
COc1cc(CNCc2ccccn2)ccc1OCc1ccc(Cl)cc1Cl	-0.39	63	99*	/	i
CCCn1c(SCC(=O)N2CCCc3ccccc32)nnc1-c1ccccn1	0.21	-12	7	/	i
Cc1ccc2oc(C(=O)NCc3ccc4c(c3)OCO4)c(C)c2c1	0.74	20	-3	-23	i
CCc1oc(C(=O)OC)cc1CSC(=N)N	-0.05	/	/	/	/
Cc1cc(C(F)(F)F)c(C#N)c(SCC(=O)Nc2nc3cc(Br)ccc3s2)n1	/	35	-3	-100	+
CCOC(=O)C1=C(C)NC(C)=C(C(=O)OCC)C1C(=O)OCC(N)=O	0.16	3	2	/	i
O=C(CSc1nc2ccccc2c(=O)n1-c1ccc(F)cc1F)Nc1ccc2c(c1)CCC2	-0.21	-7	99*	-30	i
O=C(N/N=C/c1cc([N+](=O)[O-])ccc1O)c1ccc2c(c1)OCCO2	-0.27	13	98*	/	i
CCOC(=O)C1=C(CBr)NC(=O)NC1C (centres undefined)	1	10	7	/	i
CCOc1cc(-c2nc(-c3ccc(OC)cc3)no2)cc(OCC)c1OCC	-1.2	-7	-6	-36	i
COc1ccc(C2NCCc3c2[nH]c2ccccc32)cc1CSc1nc2ccccc2s1 (centres undefined)	0.05	80	60*	/	i
COc1cc(OC)cc(C(=O)NC(=S)Nc2ccc3c4c(cccc24)CC3)c1	1.2	24	-8	-41	i
COc1ccccc1NC(=O)c1ccc(NS(=O)(=O)c2ccc(F)c(F)c2F)cc1	0.72	2	66*	-21	i
Cc1ccc(N=C2NC(=O)/C(=C/c3cn(C)c4ccccc34)S2)cc1C	3*	45	15	/	i
COc1ccccc1NCC(=O)n1nc(C)cc1C	0.33	4	-2	/	i
Cc1nc2ccc(NC(=O)c3ccccc3)cc2s1	/	-12	-2	-5	i
SMILES	Insulin prom up	WT yeast gro inh	L major viab	Insulin prom inh	Autophagy mod
Cc1cc2c(ncn2C)c(NS(=O)(=O)c2ccc(Cl)cc2)c1C	-0.26	18	15	8	i
O=C(Cn1cncc1-c1ccc([N+](=O)[O-])cc1)Nc1ccccc1F	0.8	-4	52*	-11	i
CC1=C(C(=O)OCC2CCCO2)C(c2ccc(C)o2)C2=C(CC(c3ccc(F)cc3)CC2=O)N1 (centres undefined)	-0.57	-8	4	35	i
CCO[C@H]1OC(C(=O)N2CCCCCCC2)=C[C@@H](c2coc3ccccc3c2=O)[C@@H]1CCCO	-0.76	-6	-6	/	i
Clc1ccc(-c2ccnc(Oc3ccc4ccccc4c3)n2)cc1	-0.18	19	-6	-20	i
CC(=O)NC(CC(=O)NC12CC3CC(CC(C3)C1)C2)c1ccccc1 (centres undefined)	0.34	11	63*	30	i
COc1ccccc1NCC(=O)NNCC(=O)Nc1ccc(F)c(Cl)c1	-0.25	-18	7	-33	i
Cc1[nH]nc2c1/C(=N\O)CCC2	-0.26	2	-3	-17	i
O=C(c1ccc(N2CCCCC2)c([N+](=O)[O-])c1)N1CCOCC1	-0.29	-13	-7	-25	i
Cc1ccc2nc(N/N=C\c3ccc([N+](=O)[O-])o3)nc(-c3ccccc3)c2c1	-0.42	68	98*	-22	?
O=C(N/N=C/c1ccncc1)c1ccccc1OCc1ccc(Br)cc1	0.13	9	100*	0	i
CC(C)c1ccc2c(c1)C1Cc3ccccc3C1N2 (centres undefined)	-0.14	-6	-5	-137	i
Cc1ccc(-c2cc(-c3cccc(F)c3)n[nH]2)c(O)c1	0.46	56	24	55	i
O=C(Cn1c(C(=O)N2CCN(C3CCCC3)CC2)cc2sccc21)c1ccccc1	-0.9	0	93*	/	i
Cc1cccc(NCc2ccc(O)c3ncccc23)c1	1	-1	-4	/	i
COC(=O)/C(=C/c1cccnc1)NC(=O)c1ccccc1	-0.09	5	-4	/	i
OC(C#CCN1CCCCC1)c1ccccc1 (centres undefined)	0.27	-12	-10	22	i
O=C(CSc1nnnn1-c1ccc(F)cc1)NCc1cccs1	0.33	-10	-6	/	i
Clc1ccc2c(N/N=C/c3ccc(Br)cc3)ccnc2c1	-0.42	99*	100*	92*	i
CC(C1CCN(Cc2nc(C3CC3)no2)CC1)N1CCOCC1 (centres undefined)	0.25	6	78*	/	i
O=C(CCl)Nc1ccc(N=Nc2ccccc2)cc1	0.2	-21	100*	17	i
CCCN1CCN(CCCNC(=S)Nc2ccc3nc(N4CCN(CC)CC4)cc(C)c3c2)CC1	0.6	15	26	/	i
COc1ccc(CS(=O)(=O)/C(Cl)=C(/Cl)C(=O)Nc2ccc(OC)nc2)cc1	-2.4	63*	32	-87	i
Cc1ccc(Cn2ccc(O)c(Cc3ccccc3)c2=O)cc1	-0.43	-8	5	/	i
CCN(CC)CCNC(=O)Cn1nc(Cc2ccccc2)c2ccccc2c1=O	-0.44	60*	1	3	i
SMILES	Insulin prom up	WT yeast gro inh	L major viab	Insulin prom inh	Autophagy mod
CNC(=O)CS(=O)(=O)CC(=O)Nc1cc(OC(C)C)c(Cl)cc1Cl	0.93	-3	1	/	i
CN(c1ccccc1)S(=O)(=O)c1ccc(C(=O)N2CCc3ccccc3C2)cc1	0	-28	96*	-106	i
Oc1ccc(/C=N/Nc2nc(N3CCCC3)nc(N3CCCC3)n2)cc1O	-1.1	13	3	/	i
CCOc1ccccc1/C=N/NC(=O)CNC(=O)c1cccs1	0.23	4	4	/	i
CCCCCCCCOC(=O)CCn1[nH]c(=O)c2ccccc2c1=O	-0.81	80*	-8	0	i
Oc1ccc(/C=C/c2nc(-c3ccccc3O)n(-c3ccccc3)n2)cc1	-0.48	79*	18	4	i

High-throughput results (PubChem)
